# Source: PMC7862700, “An all-to-all approach to the identification of sequence-specific readers for epigenetic DNA modifications on cytosine”
# What was measured:
# Assay in all cases: DAPPL (digital affinity profiling via proximity ligation, sequencing); 10 mM Tris-HCl pH 7.5, 50 mM NaCl, 1 mM DTT, 4% glycerol, room temperature, 30 min; GST-TFs on glutathione beads, 16-mer random dsDNA library, 0.1% formaldehyde crosslink after washing; high values mean tight binding
# Conditions in all cases: protein: recombinant; tags: N-terminal GST; dsDNA, one strand shown
# FLI1 = biological target: T1, FLI1 (Homo sapiens, UniProt Q01543 1-452)
# T1 sequence: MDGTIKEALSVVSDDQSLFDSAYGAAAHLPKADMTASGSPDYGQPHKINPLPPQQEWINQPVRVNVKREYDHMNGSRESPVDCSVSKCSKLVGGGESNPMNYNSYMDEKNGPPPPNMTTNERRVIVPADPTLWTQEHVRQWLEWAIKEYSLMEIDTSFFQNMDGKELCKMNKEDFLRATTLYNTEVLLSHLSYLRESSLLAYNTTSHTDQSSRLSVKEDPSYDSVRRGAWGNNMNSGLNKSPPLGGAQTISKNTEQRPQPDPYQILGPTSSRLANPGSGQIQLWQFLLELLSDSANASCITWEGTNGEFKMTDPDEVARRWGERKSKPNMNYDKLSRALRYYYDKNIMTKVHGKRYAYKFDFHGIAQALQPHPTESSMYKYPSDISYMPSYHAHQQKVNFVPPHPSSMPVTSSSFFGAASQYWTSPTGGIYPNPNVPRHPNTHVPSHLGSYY
# How it was run: (§1)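 Sequencing on an Illumina NextSeq500 followed washing, crosslinking with 0.1% formaldehyde, proximity ligation (BsaI/T4 ligase, 1 h, 37 °C) and PCR amplification of pools that had been incubated for 30 min at room temperature with 200 nmole of a random double-stranded 16-mer DNA library in Tris/NaCl/DTT/glycerol buffer. Each pool held DNA-barcoded human transcription factors, expressed in yeast as GST fusions and captured on glutathione beads, plus a tag-only sample. Binding signal is a hexamer's read frequency for a factor divided by its frequency in the tag-only sample.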
# ELK1 = biological target: T2, ELK1 (Homo sapiens, UniProt P19419 1-428)
# T2 sequence: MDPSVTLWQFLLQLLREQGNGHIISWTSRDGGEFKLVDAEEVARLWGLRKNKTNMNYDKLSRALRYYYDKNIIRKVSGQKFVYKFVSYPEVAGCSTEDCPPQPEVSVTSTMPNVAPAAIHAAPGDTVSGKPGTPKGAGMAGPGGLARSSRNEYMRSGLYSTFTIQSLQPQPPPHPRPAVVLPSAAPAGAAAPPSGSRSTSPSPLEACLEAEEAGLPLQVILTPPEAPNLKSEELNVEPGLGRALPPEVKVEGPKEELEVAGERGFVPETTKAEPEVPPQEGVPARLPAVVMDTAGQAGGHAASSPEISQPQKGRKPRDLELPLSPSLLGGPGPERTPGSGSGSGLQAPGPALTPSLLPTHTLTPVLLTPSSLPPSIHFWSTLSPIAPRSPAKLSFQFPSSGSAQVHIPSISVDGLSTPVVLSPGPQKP
# How it was run: as §1
# GABPA = biological target: T3, GABPA (Homo sapiens, UniProt Q06546 1-454)
# T3 sequence: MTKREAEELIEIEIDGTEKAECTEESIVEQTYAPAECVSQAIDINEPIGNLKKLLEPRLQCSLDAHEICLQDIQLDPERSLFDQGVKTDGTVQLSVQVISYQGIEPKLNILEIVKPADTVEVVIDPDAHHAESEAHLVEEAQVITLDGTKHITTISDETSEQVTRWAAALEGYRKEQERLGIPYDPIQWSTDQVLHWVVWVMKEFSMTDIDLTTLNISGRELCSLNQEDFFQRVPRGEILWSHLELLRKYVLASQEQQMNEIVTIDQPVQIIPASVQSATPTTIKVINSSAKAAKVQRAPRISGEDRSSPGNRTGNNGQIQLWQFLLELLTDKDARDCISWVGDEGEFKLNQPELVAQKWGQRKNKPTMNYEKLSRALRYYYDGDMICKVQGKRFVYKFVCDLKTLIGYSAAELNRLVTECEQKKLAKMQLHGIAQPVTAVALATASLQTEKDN
# How it was run: as §1
# ERG = biological target: T4, ERG (Homo sapiens, UniProt P11308 1-479)
# T4 sequence: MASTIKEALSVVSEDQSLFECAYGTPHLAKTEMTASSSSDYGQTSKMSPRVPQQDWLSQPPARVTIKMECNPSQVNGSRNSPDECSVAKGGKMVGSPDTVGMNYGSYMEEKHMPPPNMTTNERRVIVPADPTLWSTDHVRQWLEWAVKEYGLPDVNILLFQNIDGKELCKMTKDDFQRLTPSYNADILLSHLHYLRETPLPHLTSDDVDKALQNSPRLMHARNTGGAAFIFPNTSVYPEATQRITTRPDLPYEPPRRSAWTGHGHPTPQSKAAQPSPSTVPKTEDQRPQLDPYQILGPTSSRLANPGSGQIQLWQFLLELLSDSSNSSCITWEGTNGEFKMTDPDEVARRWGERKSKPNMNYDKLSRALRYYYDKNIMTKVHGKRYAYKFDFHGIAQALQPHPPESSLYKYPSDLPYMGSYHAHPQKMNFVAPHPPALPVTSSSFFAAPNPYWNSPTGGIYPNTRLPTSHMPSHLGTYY
# How it was run: as §1
# ELF1 = ELF1 (Homo sapiens, UniProt P32519 1-619)
# How it was run: as §1
# EHF = biological target: T5, EHF (Homo sapiens, UniProt Q9NZC4 1-300)
# T5 sequence: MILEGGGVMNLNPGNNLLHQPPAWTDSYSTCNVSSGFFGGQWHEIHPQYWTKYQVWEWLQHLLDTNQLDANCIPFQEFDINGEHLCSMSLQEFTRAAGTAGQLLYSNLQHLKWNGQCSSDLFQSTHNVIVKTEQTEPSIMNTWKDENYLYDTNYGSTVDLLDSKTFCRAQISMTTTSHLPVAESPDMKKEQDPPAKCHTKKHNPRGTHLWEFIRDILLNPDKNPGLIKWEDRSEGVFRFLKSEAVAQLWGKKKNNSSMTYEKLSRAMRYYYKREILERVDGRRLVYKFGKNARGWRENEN
# How it was run: as §1
# SPI1 = SPI1 (Homo sapiens, UniProt P17947 1-270)
# How it was run: as §1
# SPIB = SPIB (Homo sapiens, UniProt Q01892 1-262)
# How it was run: as §1
# ELK3 = biological target: T6, ELK3 (Homo sapiens, UniProt P41970 1-407)
# T6 sequence: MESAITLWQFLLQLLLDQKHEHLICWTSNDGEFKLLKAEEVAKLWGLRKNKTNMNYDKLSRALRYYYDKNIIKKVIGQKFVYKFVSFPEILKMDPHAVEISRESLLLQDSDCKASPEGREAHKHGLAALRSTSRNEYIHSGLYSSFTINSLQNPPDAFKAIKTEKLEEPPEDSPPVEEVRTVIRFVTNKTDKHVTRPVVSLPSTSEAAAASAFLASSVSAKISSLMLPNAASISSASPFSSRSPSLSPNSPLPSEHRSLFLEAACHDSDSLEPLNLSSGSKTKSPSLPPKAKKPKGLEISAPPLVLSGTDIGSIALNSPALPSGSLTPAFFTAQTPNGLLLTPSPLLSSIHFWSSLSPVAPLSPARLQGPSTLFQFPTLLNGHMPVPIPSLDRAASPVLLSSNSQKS
# How it was run: as §1
# SPIB, sequence (Q01892 whole entry): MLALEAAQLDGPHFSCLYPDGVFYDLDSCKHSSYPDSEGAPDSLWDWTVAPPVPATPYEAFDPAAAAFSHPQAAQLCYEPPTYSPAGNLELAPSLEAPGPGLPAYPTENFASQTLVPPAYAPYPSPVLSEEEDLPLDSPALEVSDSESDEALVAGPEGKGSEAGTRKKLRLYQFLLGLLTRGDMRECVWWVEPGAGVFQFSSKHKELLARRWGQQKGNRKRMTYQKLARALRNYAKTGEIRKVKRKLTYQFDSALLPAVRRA
# ELF1, sequence (P32519 whole entry): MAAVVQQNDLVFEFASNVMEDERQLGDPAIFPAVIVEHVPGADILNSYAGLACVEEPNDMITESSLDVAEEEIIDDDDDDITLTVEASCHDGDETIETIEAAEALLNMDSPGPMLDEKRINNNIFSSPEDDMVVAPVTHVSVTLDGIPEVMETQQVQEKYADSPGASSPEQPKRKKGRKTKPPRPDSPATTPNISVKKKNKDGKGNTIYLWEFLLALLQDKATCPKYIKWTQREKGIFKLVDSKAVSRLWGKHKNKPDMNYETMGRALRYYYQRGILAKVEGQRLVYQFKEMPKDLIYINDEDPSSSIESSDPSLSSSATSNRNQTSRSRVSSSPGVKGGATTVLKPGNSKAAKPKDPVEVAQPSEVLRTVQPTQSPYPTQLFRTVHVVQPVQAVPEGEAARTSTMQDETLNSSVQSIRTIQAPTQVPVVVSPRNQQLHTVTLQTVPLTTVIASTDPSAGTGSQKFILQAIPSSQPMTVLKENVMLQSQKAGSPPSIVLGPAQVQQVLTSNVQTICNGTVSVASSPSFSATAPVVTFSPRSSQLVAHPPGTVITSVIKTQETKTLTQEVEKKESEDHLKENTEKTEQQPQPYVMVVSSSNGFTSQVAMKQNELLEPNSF
sequence,measurement,setting,value
ATTCTC,binding signal,FLI1,"1.35 fold enrichment (6-mer frequency, TF over GST control)"
same,binding signal,ELK1,"1.27 fold enrichment (6-mer frequency, TF over GST control)"
same,binding signal,GABPA,"1.32 fold enrichment (6-mer frequency, TF over GST control)"
same,binding signal,ERG,"1.25 fold enrichment (6-mer frequency, TF over GST control)"
same,binding signal,ELF1,"1.24 fold enrichment (6-mer frequency, TF over GST control)"
same,binding signal,EHF,"1.27 fold enrichment (6-mer frequency, TF over GST control)"
same,binding signal,SPI1,"1.27 fold enrichment (6-mer frequency, TF over GST control)"
same,binding signal,SPIB,"1.32 fold enrichment (6-mer frequency, TF over GST control)"
same,binding signal,ELK3,"1.42 fold enrichment (6-mer frequency, TF over GST control)"
